Counter-ions that a name gives are not always drawn.
Test system: Saccharomyces cerevisiae
Test: fraction of cells in G1 phase (DNA content, flow cytometry); higher = more cells with unreplicated DNA (G1 delay)
Conditions: temperature: 30 C; YPD; BY4741 PDR5+ SNQ2+; drug added to: actively dividing cells; 4.33 h
Procedure: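 S. cerevisiae cultures in YPD at 30°C were treated with each drug of the Enzo FDA-approved library at 20 µg/ml (final µM given per drug). Cells were fixed after 6–7 h (S1) or 6 h (S2), or after 4.33 h for BY4741 (S3), then stained with SYTOX Green. %G1 is the Dean-Jett-Fox G1 peak area divided by the G1+G2/M peak areas, written as a fraction and averaged over at least two independent experiments. DMSO reference: mean ~0.49; >0.60 is called High G1 and <0.3876 Low G1. Scale: lower means mitotic delay.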

Point of comparison: `CC1C=CC=CCCC=CC=CC=CC=CC(OC2OC(C)C(O)C(N)C2O)CC2OC(O)(CC(O)C(O)CCC(O)CC(O)CC(O)CC(=O)OC(C)C(C)C1O)CC(O)C2C(=O)O` (stereo not given) [Nystatin] (21.5955 µM), “fraction of cells in G1 phase” value 0.549. Against it:
- CCCCC(C#N)(Cn1cncn1)c1ccc(Cl)cc1 (stereo not given) [Myclobutanil] (69.2563 µM) — lower, 0.536
- C[C@@H]1CC[C@H]2[C@@H](C)C(=O)O[C@@H]3O[C@@]4(C)CC[C@@H]1[C@]32OO4 [Artemisinin] (70.8367 µM) — lower, 0.5
- C[C@]12CC[C@H](O)CC1=CC[C@@H]1[C@@H]2CC[C@]2(C)C(=O)CC[C@@H]12 [Dehydroepiandrosterone] (69.34 µM) — lower, 0.501

Same assay, conditions: temperature: 30 C; YPD; JTY2953 pdr5 snq2 (sensitized); drug added to: actively dividing cells; 6 h

Point of comparison: `CC1C=CC=CCCC=CC=CC=CC=CC(OC2OC(C)C(O)C(N)C2O)CC2OC(O)(CC(O)C(O)CCC(O)CC(O)CC(O)CC(=O)OC(C)C(C)C1O)CC(O)C2C(=O)O` (stereo not given) [Nystatin] (21.5955 µM), “fraction of cells in G1 phase” value 0.699. Against it:
- CCCCC(C#N)(Cn1cncn1)c1ccc(Cl)cc1 (stereo not given) [Myclobutanil] (69.2563 µM) — higher, 0.766
- C[C@@H]1CC[C@H]2[C@@H](C)C(=O)O[C@@H]3O[C@@]4(C)CC[C@@H]1[C@]32OO4 [Artemisinin] (70.8367 µM) — lower, 0.691
- C[C@]12CC[C@H](O)CC1=CC[C@@H]1[C@@H]2CC[C@]2(C)C(=O)CC[C@@H]12 [Dehydroepiandrosterone] (69.34 µM) — higher, 0.719
- C[C@]12Cc3c[nH]nc3C[C@@H]1CC[C@@H]1[C@@H]2CC[C@@]2(C)[C@H]1CC[C@]2(C)O [Stanozolol] (60.8824 µM) — lower, 0.497

Same assay, conditions: temperature: 30 C; YPD; JTY2953 pdr5 snq2 (sensitized); drug added to: cultures diluted from stationary phase; 6-7 h

Point of comparison: `C[C@]12Cc3c[nH]nc3C[C@@H]1CC[C@@H]1[C@@H]2CC[C@@]2(C)[C@H]1CC[C@]2(C)O` [Stanozolol] (60.8824 µM), “fraction of cells in G1 phase” value 0.801. Against it:
- CC1C=CC=CCCC=CC=CC=CC=CC(OC2OC(C)C(O)C(N)C2O)CC2OC(O)(CC(O)C(O)CCC(O)CC(O)CC(O)CC(=O)OC(C)C(C)C1O)CC(O)C2C(=O)O (stereo not given) [Nystatin] (21.5955 µM) — lower, 0.665
- COc1ccc(C(CN(C)C)C2(O)CCCCC2)cc1 (stereo not given) [Venlafaxine HCl] (72.0954 µM) — lower, 0.453
- CC(C)[C@@]1(NC(=O)[C@@H]2C[C@@H]3c4cccc5[nH]cc(c45)C[C@H]3N(C)C2)O[C@@]2(O)[C@@H]3CCCN3C(=O)[C@H](Cc3ccccc3)N2C1=O [Dihydroergocristine mesylate] (32.6932 µM) — lower, 0.465
- c1ccc2c(c1)OCC(C1=NCCN1)O2 (stereo not given) [Idazoxan] (97.9286 µM) — lower, 0.48
- CCCCC(C#N)(Cn1cncn1)c1ccc(Cl)cc1 (stereo not given) [Myclobutanil] (69.2563 µM) — lower, 0.667
- Oc1ccc2c3c1O[C@H]1c4[nH]c5ccccc5c4C[C@@]4(O)[C@@H](C2)N(CC2CC2)CC[C@]314 [Naltrindole HCl] (48.2499 µM) — lower, 0.504
- CC(C)NCC(O)c1ccc(N)c(C#N)c1 (stereo not given) [Cimaterol] (91.2039 µM) — lower, 0.493
- CN1C[C@H](C(=O)N[C@]2(C)O[C@@]3(O)[C@@H]4CCCN4C(=O)[C@H](Cc4ccccc4)N3C2=O)C[C@@H]2c3cccc4[nH]cc(c34)C[C@H]21 [Dihydroergotamine mesylate] (34.2646 µM) — lower, 0.527
- O=P1(NCCCl)OCCCN1CCCl (stereo not given) [Ifosfamide] (76.6021 µM) — lower, 0.489
- CC(O)(CS(=O)(=O)c1ccc(F)cc1)C(=O)Nc1ccc(C#N)c(C(F)(F)F)c1 (stereo not given) [Bicalutamide] (46.4705 µM) — lower, 0.493
- O=C(O)CCCc1ccc(N(CCCl)CCCl)cc1 [Chlorambucil] (65.7421 µM) — lower, 0.456
- C[C@]12CCC(=O)C(O)=C1CC[C@@H]1[C@@H]2CC[C@]2(C)C(=O)CC[C@@H]12 [Formestane] (66.1338 µM) — lower, 0.566
- COc1ccc(CCN2CCC(Nc3nc4ccccc4n3Cc3ccc(F)cc3)CC2)cc1 [Astemizole] (43.6125 µM) — lower, 0.501
- COc1ccc(C(=O)N2CCCC2=O)cc1 [Aniracetam] (91.2233 µM) — lower, 0.483
- O=C([O-])Cc1ccccc1.[Na+] [Sodium phenylacetate] (126.475 µM) — lower, 0.487
- C#CCN(C)C(C)Cc1ccccc1 (stereo not given) [Deprenyl] (89.4055 µM) — lower, 0.518
- CO[C@]12C[C@@H](COC(=O)c3cncc(Br)c3)CN(C)[C@@H]1Cc1cn(C)c3cccc2c13 [Nicergoline] (41.2884 µM) — lower, 0.481
- CN1[C@@H]2CC[C@H]1C[C@@H](OC(=O)C(CO)c1ccccc1)C2 (stereo not given in full) [Atropine sulfate] (69.1138 µM) — lower, 0.474
- C[N+](C)(C)CCCCCCCCCC[N+](C)(C)C [Decamethonium 2Br] (77.371 µM) — lower, 0.472
- NCC1(CC(=O)O)CCCCC1 [Gabapentin] (116.794 µM) — lower, 0.543
- CC(NC(C)(C)C)C(=O)c1cccc(Cl)c1 (stereo not given) [Amfebutamone] (83.4211 µM) — lower, 0.502
- CC(N)C(O)c1ccccc1 (stereo not given) [Phenylpropanolamine] (132.266 µM) — lower, 0.466
- C[C@@H]1CC[C@H]2[C@@H](C)C(=O)O[C@@H]3O[C@@]4(C)CC[C@@H]1[C@]32OO4 [Artemisinin] (70.8367 µM) — lower, 0.613
- CC[C@H](C)[C@H]1O[C@]2(C=C[C@@H]1C)C[C@@H]1C[C@@H](C/C=C(\C)[C@@H](O[C@H]3C[C@H](OC)[C@@H](O[C@H]4C[C@H](OC)[C@@H](O)[C@H](C)O4)[C@H](C)O3)[C@@H](C)/C=C/C=C3\CO[C@@H]4[C@H](O)C(C)=C[C@@H](C(=O)O1)[C@]34O)O2.CO[C@H]1C[C@H](O[C@H]2[C@H](C)O[C@@H](O[C@@H]3/C(C)=C/C[C@@H]4C[C@@H](C[C@]5(C=C[C@H](C)[C@@H](C(C)C)O5)O4)OC(=O)[C@@H]4C=C(C)[C@@H](O)[C@H]5OC/C(=C\C=C\[C@@H]3C)[C@]54O)C[C@@H]2OC)O[C@@H](C)[C@@H]1O [Abamectin] (22.9069 µM) — lower, 0.516
- NCCCNCCSP(=O)(O)O [Amifostine] (93.3599 µM) — lower, 0.512
- CCCC[N+]1(C)[C@@H]2C[C@@H](OC(=O)[C@H](CO)c3ccccc3)C[C@H]1[C@@H]1O[C@@H]12 (stereo not given in full) [Scopolamine n-butylbromide] (55.482 µM) — lower, 0.488
- CCCC(=O)OCC[N+](C)(C)C [Butyrylcholine Cl] (114.768 µM) — lower, 0.504
- C[C@]12CC[C@H](O)CC1=CC[C@@H]1[C@@H]2CC[C@]2(C)C(=O)CC[C@@H]12 [Dehydroepiandrosterone] (69.34 µM) — lower, 0.633
- Oc1ccc2c3c1O[C@H]1c4oc5ccccc5c4C[C@@]4(O)[C@@H](C2)N(CC2CC2)CC[C@]314 [Naltriben methanesulfonate hydrate] (39.093 µM) — lower, 0.45
- O=C(CCCN1CCC2(CC1)C(=O)NCN2c1ccccc1)c1ccc(F)cc1 [Spiperone] (50.5713 µM) — lower, 0.484

— the supplement of paper PMC3342239
